# Compounds with a hit are over-represented: about 27% of the library has one in this group of screens.
# sEH inhibitor = inhibitors of human soluble epoxide hydrolase. recombinant human sEH enzymatic activity assay. inhibition, % at 2 µM. actives 0.34% (n = 91,000). AID 707; in the data active = inhibition above about 80%
# sEH act = activators of human soluble epoxide hydrolase. activation, % at 2 µM. purified human sEH enzymatic activity, activator screen. P34913. actives 0.04% (n = 91,000); in the data active = activation above about 37%
# CYP2C9 act = increases human cytochrome P450 2C9 activity. recombinant CYP2C9, luciferin-H conversion, luminescence; hits give high values; factor 1 = untreated enzyme, 0 = blocked. P11712. AID 1024. actives 1.4% (n = 96,000). activation factor at 5 µM;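 active = activation factor of 2 or more for CYP2C9 at a 5 µM dose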;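 note: 0 = sulfaphenazole-blocked wells and 1 = vehicle-only wells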
# Target sequence (P11712 whole entry, looked up): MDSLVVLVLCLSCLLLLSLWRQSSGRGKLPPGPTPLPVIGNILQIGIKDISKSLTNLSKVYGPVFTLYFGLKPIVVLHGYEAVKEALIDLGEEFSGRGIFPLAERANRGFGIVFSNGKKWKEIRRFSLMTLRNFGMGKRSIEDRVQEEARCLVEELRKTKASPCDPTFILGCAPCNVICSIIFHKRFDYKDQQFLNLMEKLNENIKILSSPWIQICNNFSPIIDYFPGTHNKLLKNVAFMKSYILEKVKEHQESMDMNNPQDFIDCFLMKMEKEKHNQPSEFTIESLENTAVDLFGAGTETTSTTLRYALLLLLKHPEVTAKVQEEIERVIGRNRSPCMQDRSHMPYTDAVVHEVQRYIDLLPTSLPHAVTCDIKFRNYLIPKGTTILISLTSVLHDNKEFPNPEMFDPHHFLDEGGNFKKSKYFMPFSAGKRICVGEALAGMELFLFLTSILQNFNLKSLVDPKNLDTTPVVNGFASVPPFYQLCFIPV
# CYP2C9 inhib = inhibitors of human CYP2C9; AID 777; CYP2C9 Supersomes, luciferin-H conversion, luminescence; inhibition, % at 5 µM; P11712; actives 20% (n = 96,000);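 active = blocking of liver enzyme CYP2C9 beyond about 50% at 5 µM, limit read from the data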
# CYP2C19 inh = blocks human cytochrome P450 2C19; P33261; inhibition, % at 5 µM; CYP2C19 Supersomes, luciferin-H EGE luminescence, 30 min; actives 21% (n = 96,000); AID 778;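 active = CYP2C19 inhibition above a set limit at 5 µM in the primary screen, cut at about 50% in these data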;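 note: plate controls were negative control wells for no effect and 2.5 mM tranylcypromine positive control for full effect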
# CYP2C19 activ = activators of human cytochrome P450 2C19; 96,000 tested, under 10 active; P33261; activation factor at 5 µM; recombinant CYP2C19, luciferin-H EGE luminescence; hits give high values; 0 = fully inhibited enzyme, 1 = untreated enzyme;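 active = activation factor of at least 2 at 5 µM in the primary screen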;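 note: 0 = wells with 2.5 mM tranylcypromine and 1 = vehicle-only wells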
# Active calls of the source: *; / = no result given.
SMILES,sEH inhibitor,sEH act,CYP2C9 act,CYP2C9 inhib,CYP2C19 inh,CYP2C19 activ
CCOCCCNc1nc2c(c(=O)[nH]c(=O)n2C)n1CCCc1ccccc1,3.1,0.1,0.8,24.9,13.9,0.9
COc1ccccc1CNc1ncnc2nc[nH]c12,/,/,1.1,-13.5,-8.5,1.1
O=C(Nc1ccc2c(c1)OCO2)C1CCN(S(=O)(=O)Cc2ccccc2)CC1,28.3,-26.8,0.4,55.2*,46.1,0.5
O=C(C1CCCN(S(=O)(=O)c2cccc3nonc23)C1)N1CCC(Cc2ccccc2)CC1 (stereo unspecified),-4.3,2.5,1.8,-78.9,50.9*,0.5
CCCCCC(=O)Nc1nc(C)c(-c2csc(Nc3cc(OC)ccc3OC)n2)s1,28.0,-27.4,0.4,55.1*,18.8,0.8
Cc1ccccc1Nc1nc(CSc2nnnn2-c2ccccc2)cs1,-15.9,13.7,0.5,50.6*,93.7*,0.1
CCOC(=O)C1=C(C)C(c2ccc(OC)cc2)NC(=S)N1 (stereo unspecified),1.3,0.5,0.2,82.3*,59.2*,0.4
CCOC(=O)CCCCC(=O)c1[nH]c(=O)[nH]c1CSc1nc2ccccc2[nH]1,0.1,2.4,/,/,/,/
Cc1ccc(-n2nnnc2SCC(=O)NNC(=O)c2ccco2)cc1C,-4.5,7.5,2*,-95.1,-2.2,1
O=C(CN1CCC(n2nnc3ccccc32)CC1)Nc1ccc2c(c1)CCC2,28.5,-29.9,0.4,62.0*,67.5*,0.3
CCOC(=O)C1/C(=N\O)CC(C)(O)C(C(=O)OCC)C1c1ccc(N(C)C)cc1 (stereo unspecified),5.8,-4.8,0.8,20.8,83.6*,0.2
CCCCOC(=O)Nc1ccc(S(=O)(=O)Nc2nc(C)cc(C)n2)cc1,4.9,-1.8,0.6,40.7,1.4,1
COc1ccc(OC)c(NC(=O)C2CCCN2C(=O)OCc2ccccc2)c1 (stereo unspecified),/,/,0.4,61.6*,96.8*,0
O=C(NCCc1ccncc1)C12CC3CC(CC(C3)C1)C2,7.8,-6.5,0.8,25.0,93.9*,0.1
COc1cccc(NC(=O)C(NCCC(C)C)c2ccccc2)c1 (stereo unspecified),4.5,-5.3,0.7,27.5,29.0,0.7
Cc1cc(C)c2oc(-c3ccc(Cl)c(NC(=O)c4ccc(C#N)cc4F)c3)nc2c1,-11.5,6.8,0.8,20.6,11.8,0.9
CCNC(=O)C1CC(=O)OC12CCCCC2 (stereo unspecified),-2.9,3.4,1,0.1,31.3,0.7
COc1ccc(OC(C)C(=O)NCc2cccnc2)cc1 (stereo unspecified),-10.3,10.4,0.7,34.6,37.4,0.6
Cc1nn(C)c(C(=O)NNC(=S)Nc2ccc(F)cc2)c1[N+](=O)[O-],-10.4,11.9,0.5,51.5*,8.5,0.9
COC(=O)c1cc(OC)c(OC)cc1NC(=O)c1ccc(OC)c(OC)c1,-11.0,8.9,1.1,-10.7,8.8,0.9
Fc1ccc(-c2cc(C(F)(F)F)nc(NCC3CCCO3)n2)cc1 (stereo unspecified),/,/,0.7,26.5,26.6,0.7
CCOC(=O)c1c(C)c(C(=O)NCc2ccc3c(c2)OCO3)c(C)n1C,/,/,0.4,59.9*,40.5,0.6
O=c1oc2ccccc2c2c1ncn2CCN1CCOCC1,-1.4,5.0,1.1,-14.2,50.0*,0.5
N#Cc1c(NCCN)nc(NCc2ccccc2)c2c1CCN(Cc1ccccc1)C2,/,/,0,95.2*,87.6*,0.1
COc1ccc(CCNS(=O)(=O)c2cccc(F)c2)cc1OC,-13.1,10.4,0.5,50.6*,50.7*,0.5
SMILES,sEH inhibitor,sEH act,CYP2C9 act,CYP2C9 inhib,CYP2C19 inh,CYP2C19 activ
O=C(O)C1CCC(=O)N1Cc1ccccc1Cl (stereo unspecified),/,/,0.9,11.4,4.4,1
CCN1C(=C2C(=O)c3ccccc3C2=O)C=Cc2ccccc21,-13.2,14.8,0.9,8.3,5.9,0.9
Cc1ccc(N(CC(=O)NCCSCc2ccco2)S(=O)(=O)c2ccc(C)cc2)cc1,-20.8,21.3,0.1,87.9*,70.9*,0.3
Cc1cc2n(n1)C(c1ccccc1Cl)Nc1ccccc1-2 (stereo unspecified),4.9,-4.4,0.2,75.4*,85.8*,0.1
O=C1c2ccccc2S(=O)(=O)N1CCOc1ccccc1,-15.3,17.7,0.5,49.5,97.8*,0
O=C(OC1CCc2ccccc2C1=O)c1ccccc1O (stereo unspecified),-26.6,20.0,0.1,89.9*,81.6*,0.2
CC(C)C(NC(=O)C1CCCCC1)C(=O)NC1CCN(Cc2ccccc2)CC1 (stereo unspecified),-20.1,20.5,1.1,-6.0,0.0,1
COc1ccc2c(c1)C(C)=CC(C)(C)N2C(=O)CSc1nnc(-c2ccc(C)cc2)o1,-7.8,10.0,0.3,65.1*,65.8*,0.3
COc1ccc(S(=O)(=O)N2CCN(C(=O)c3ccco3)CC2)cc1OC,-15.8,11.8,1.1,-5.8,45.0,0.6
Cc1nc(CCNC(=O)c2ccccc2)cs1,12.3,-9.0,0.9,12.9,43.8,0.6
O=C(Nc1ccc2c(c1)OCO2)c1ccc(COc2ccc3c(c2)CCC3)o1,24.0,-21.9,0.6,40.1,38.5,0.6
CCOC(=O)CN(Cc1ccccc1)S(=O)(=O)c1ccc(NC(C)=O)cc1,-12.6,11.5,1,-4.8,48.1,0.5
COc1cccc(OCCNc2cc(Cl)ccc2[N+](=O)[O-])c1,4.1,-1.4,0.6,41.6,46.1,0.5
CCCCCOc1ccc(Cl)cc1CN1CCOCC1,-7.9,9.5,0.5,54.2*,90.5*,0.1
O=C1CCOc2cc(OCc3ccccc3)ccc21,-1.3,3.8,/,/,/,/
COc1ccc(CNc2ccc(C)cc2)cc1Br,-8.2,4.5,/,/,/,/
Cn1c2c(c3ccccc31)CCSC2=O,8.6,-7.1,0.8,16.5,24.0,0.8
CC(=O)N1CCC(O)(c2cccc(C(F)(F)F)c2)CC1,-5.7,5.3,0.9,9.9,27.5,0.7
Cc1ccc(C)c(N2CCN(C(=O)C(Cc3ccccc3)n3cccc3)CC2)c1 (stereo unspecified),-29.3,27.3,0.8,23.7,96.6*,0
CNC(=S)NNC(=O)c1cccn(Cc2cccc(Cl)c2)c1=O,-0.8,-1.6,1,-1.2,2.8,1
